Source: PubChem BioAssay
ABCB6 inh 2 = inhibitors of human ABC transporter ABCB6 | K562-ABCB6 porphyrin accumulation, flow cytometry, 1 h; stronger effect = lower value | fluorescence ratio to DMSO, % at 10 µM | actives 0.19% (n = 360,000) | AID 602162;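 active = fluorescence ratio to DMSO below 75%, the collection mean minus 3 SD; inconclusive = too few cells collected in the well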;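 note: signal is porphyrin accumulated inside mitochondria; 100% equals median channel fluorescence of DMSO control wells; lower ratio means ABCB6 inhibition with less porphyrin fluorescence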
Exocytosis inh = lytic granule exocytosis inhibition | TALL-104 LAMP-1 surface exposure, flow cytometry; cells stimulated with thapsigargin and PMA | inhibition, % at 10 µM | actives 0.66% (n = 360,000);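 active = inhibition above about 55%, limit read from the data; inconclusive = no clear call, values can overlap the other calls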
Myeloid diff 2 = compounds promoting myeloid differentiation. AID 624256. ER-HoxA9 myeloid progenitors, lysozyme-GFP differentiation, flow cytometry. calls only at 10 µM. actives 1% (n = 360,000);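 active = normalized GFP-positive differentiation at or above the plate's own cutoff, the solvent-only control mean plus 3 SD; inconclusive = no clear call, values can overlap the other calls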;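 note: cells exposed to compound for four days before flow analysis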
Myeloid diff = compounds promoting myeloid differentiation; calls only; actives 2% (n = 2,300); ER-HoxA9 myeloid progenitors, GFP/Mac1 double-positive flow; shares compounds with Myeloid diff 2; AID 651706;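 active = share of green or green-and-red cells above 9 and 9% in run 1 or 4 and 3% in run 2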
GFP autofluor = flagged as fluorescent in myeloid differentiation counter-screen. shares compounds with Myeloid diff 2. ER-HoxA9 myeloid progenitors, no estrogen, GFP autofluorescence flow cytometry; vehicle wells 0%, positive control 100%. fluorescence response, % (no concentration beside the values). actives 7.4% (n = 2,300);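 active = over 5% cells positive for green fluorescent reporter, or over 2% positive for both it and APC stain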;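 note: range taken on the double positive population between DMSO and positive control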
* marks the source's active call; other numbers are inactive results; i = inactive; ? = inconclusive; / = not tested or not shown; + = active, no number. Only some compounds are listed: those with a hit (about 1.8% of all), similar ones and a draw of the others.

SMILES	ABCB6 inh 2	Exocytosis inh	Myeloid diff 2	Myeloid diff	GFP autofluor
COc1ccc(NC(=O)C(=O)NCC2CCCN2S(=O)(=O)c2ccc(C)cc2)cc1 (stereo unspecified)	104	1	/	/	/
CC1CC(C)CN(C(=O)COC(=O)c2ccc(S(=O)(=O)N(C)c3ccccc3)cc2)C1 (stereo unspecified)	100	0	i	i	0
CN1/C(=C\C=C2/SC(=S)N(CC(=O)O)C2=O)C(C)(C)c2ccccc21	689	-10	i	/	/
CC(C)c1nnc(NC(=O)CCC(=O)Nc2ccc(Cl)cc2)s1	101	-9	i	/	/
COC(=O)[C@H](CCSC)NC(=O)N1CCN(c2cccc(C(F)(F)F)c2)CC1	103	-2	i	i	0
COC(=O)c1ccc(CCc2cc(O)ccc2O)cc1	90	-3	/	/	/
CCN1C(=O)C(O)(C2COC(C)(C)CC2=O)c2ccccc21 (stereo unspecified)	106	1	i	/	/
S=C(NCc1ccc(Cl)cc1Cl)NC1CCCCC1	92	3	i	/	/
C/C(=N\NC(=O)c1cc(C)oc1C)c1ccc(C)c([N+](=O)[O-])c1	102	-2	i	/	/
O=C(c1ccc(-c2ccc([N+](=O)[O-])cc2)o1)N1CCCCCCC1	101	-1	+	i	0
COc1ccccc1OCc1nnc(SCCN2CCOCC2)o1	95	0	i	i	0
COc1ccc(CN2CCNC(=O)C2CC(=O)N(C)CCC2CCOCC2)c(OC)c1 (stereo unspecified)	97	-3	i	/	/
CC(=O)NC(Cc1ccccc1F)C(=O)NC1CCN(C(=O)c2cnccn2)CC1 (stereo unspecified)	107	0	i	/	/
CCC(C)c1ccc(NC(=S)N2CCN(C(=O)C3CCCO3)CC2)cc1 (stereo unspecified)	94	3	i	/	/
CCc1cn(C2CC(O)C(CO)O2)c(=O)[nH]c1=O (stereo unspecified)	101	1	+	i	0
COc1ccc(C(=O)NC2CCCc3ccccc32)cc1OC1CCN(C(C)=O)CC1 (stereo unspecified)	98	-10	i	/	/
Cc1ccnc(NS(=O)(=O)c2ccc(NC(=O)Cc3ccccc3)cc2)n1	98	-1	i	/	/
COc1cc(/C=C2/C(=O)NN(c3cccc(C)c3)C2=O)cc([N+](=O)[O-])c1O	91	-4	i	/	/
COc1nc(OC)nc(N2CCCCCC2)n1	97	0	i	i	1
CN(c1ccc(Cl)cc1)S(=O)(=O)c1nnc(NC(=O)C(C)(C)C)s1	101	-13	i	/	/
Cc1ccccc1C(=O)Nc1nnc(S(=O)(=O)N2CCCCCC2)s1	99	-4	i	i	0
CCCCn1c(N)c(N(CCOC)C(=O)CSc2n[nH]c(-c3ccc(OC)cc3)n2)c(=O)[nH]c1=O	105	-1	i	/	/
CCOC(=O)N1CCN(C(=O)c2ccc(Cn3c(=S)[nH]c4cc(OCC)c(OCC)cc4c3=O)cc2)CC1	98	4	+	i	0
CC(=O)Nc1ccc(NC(=O)CCS(=O)(=O)c2ccc3c(c2)oc(=O)n3C)cc1	99	-2	i	/	/
CC(C)(C)c1ccc(Nc2n[nH]c3ccccc23)cc1	94	-5	i	/	/
SMILES	ABCB6 inh 2	Exocytosis inh	Myeloid diff 2	Myeloid diff	GFP autofluor
CC(=O)NC(=S)Nc1ccc(S(=O)(=O)Nc2nc(C)cc(C)n2)cc1	101	0	i	/	/
CC1CCCCC1NC(=O)CSc1nc2ccccc2c(=O)n1Cc1ccco1 (stereo unspecified)	108	3	+	i	0
COc1ccccc1CNS(=O)(=O)c1ccc2c(c1)NC(=O)C(C)S2 (stereo unspecified)	98	-1	i	/	/
O=C(OCCc1cc2ccccc2c(=O)o1)c1ccc(C(F)(F)F)cc1	97	-2	i	/	/
COc1ccc(-c2nnn(Cc3ccccc3)n2)cc1OC	95	-11	i	/	/
CCn1c(=N)n(CC(O)c2ccco2)c2ccccc21 (stereo unspecified)	95	0	i	/	/
O=C(NCC(=O)N(Cc1ccccc1)C(C(=O)NC1CCCCC1)c1ccco1)c1ccco1 (stereo unspecified)	102	7	i	/	/
Cc1nnc(SC(C)C(=O)NCC2CCCO2)n1-c1ccccc1 (stereo unspecified)	101	-2	i	/	/
COc1cc(C=C2C(=O)c3ccccc3C2=O)ccc1O	102	6	i	/	/
CC1CCN(C2=NC(=O)/C(=C/c3ccccc3F)S2)CC1	93	13	i	/	/
CCn1c(SCC(=O)N2CCC(C)CC2)nnc1-c1ccco1	93	-8	i	/	/
CCc1ccc(OCC(=O)NCc2ccco2)c(Br)c1	91	9	i	i	0
CC(CNC(=O)C1CCCCC1)NC(=O)C1CCCCC1 (stereo unspecified)	97	-1	+	i	0
